Results reported in PubChem BioAssay AID485297 (National Center for Advancing Translational Sciences (NCATS), 2010).
About 9,100 (2.8%) of roughly 320,000 compounds were called active. Another 3% or so got no clear call; they are omitted. Calls come from the whole dose curve; as a rule, active = well fitted activation curve with a large enough effect; inconclusive = small, poorly fitted or top-dose-only effect; inactive = no such curve, though single readings can be large or run the other way. Shown is part of a subset that was picked to be rich in actives.

test: qHTS Assay for Rab9 Promoter Activators; details: Huh7 Rab9 promoter-luciferase reporter, luminescence, 24 h; series mostly up to 9.22 µM; note: nearly all actives have a fitted effect of over 60% in size; for activation, negative = inhibition: % of control where 0% means no effect
Source text: NIH Chemical Genomics Center [NCGC] NIH Molecular Libraries Probe Production centers Network [MLPCN] MLPCN Grant: MH089537-01 Assay Submitter (PI): Yiannis A. Ioannou NCGC Assay Overview: Niemann Pick Type C (NPC) is a rare neurodegenerative lipidosis that is characterized by lipid storage in the endosomal/lysosomal system. Treatment modalities for this devastating disease are currently non-existent due to the severe obstacles associated with accessing the central nervous system with proteins or genes (Ioannou, 2000). We have developed a new paradigm, termed "Orphan Receptor Bypass Therapy" (ORByT), to address these disorders. This paradigm posits the existence of endogenous "suppressor" proteins whose expression can dramatically improve LSD pathogenesis. The goal is the identification/discovery of small chemical compounds that can modulate the expression of these proteins and provide a new treatment modality for these devastating disorders. One such protein whose overexpression reverses aspects of the NPC phenotype is Rab9. We have developed and optimized a cell based luciferase reporter assay in 1536 well format for the identification of up-regulators of the Rab9 promoter.
The Rab9 promoter is cloned in front of the luciferase reporter gene, therefore […] promoter activation results in luciferase expression. Frozen stock of the Rab9 promoter transfected Huh7 cells were obtained from the laboratory of Dr. Yiannis Ioannou (The Mount Sinai School of Medicine, New York, NY). Cells were propagated and maintained at NCGC in medium containing RPMI-1640 supplemented with 10% FBS, 2mM L-glutamine, and 50ug/ml penicillin/streptomycin. Cells were harvested in and plated for assays in OP-MEM I reduced-serum medium supplemented with 10% FBS. The Amplite luciferase reporter gene assay kit was purchased from ABD Bioquest and prepared/stored according to manufacturers recommendations. qHTS Assay Setup: 1.Dispensed 5ul of Huh7 cells stably expressing Rab9-luciferase at a density of 1500 cells per well 1536-well plates. 2.Incubate cells at 37C, 5% CO2, and 95% humidity for 2 hours. 3.Transferred 23nl per well of compound in DMSO solution. 4.Incubated at 37C, 5% CO2, and 95% humidity for 24 hours. 5.Dispensed 3ul per well of Amplite reagent(ABD Bioquest) per well. 6.Incubate at ambient for 10 minutes. 7.Read using the luminescence protocol on the ViewLux plate reader (Perkin Elmer).
Potency is the fitted concentration of half-maximal effect.

Potency, active:
O=C(Nc1ccon1)c1sc2ccccc2c1Cl 3.16 µM
O=C(Nc1ccccc1)c1ccc2c(c1)OCO2 2.51 µM
CC1CCCN(C(=O)CN2C(=O)c3ccccc3S2(=O)=O)C1 (stereo not drawn) 2.82 µM
Cc1ccc(NC(=O)c2sccc2C)cc1[N+](=O)[O-] 1.78 µM
COc1ccc2nc(SCc3ccccc3)nc(C)c2c1 1.41 µM
c1cnc(Nc2nc(-c3ccc4ccccc4c3)cs2)nc1 0.282 µM
c1ccc(Nc2nc(-c3ccncc3)cs2)nc1 1.58 µM
C/C(=N\Nc1ncc(Cl)cc1Cl)c1cccs1 1.26 µM
COCC1CCCN(Cc2nc(-c3ccc4c(c3)OCO4)no2)C1 (stereo not drawn) 3.16 µM
Clc1ccc(-c2cc(-c3ccccn3)on2)c(Cl)c1 0.1 µM
CC(C)CNC(=O)c1cc(-c2ccc(Br)cc2)on1 3.55 µM
CCCOC1CCCN(C(=O)c2cc(COc3cncc(Cl)c3)on2)C1 (stereo not drawn) 1.41 µM
COc1ccc(-c2csc(-c3cccs3)n2)cc1OC 1.78 µM
CCOc1ccc(NC(=O)Nc2cc(C)on2)cc1 1.12 µM
CCc1ccc(NC(=O)N2CCc3ccccc3C2)cc1 2.24 µM
Cc1csc2nc(COC(=O)c3cccc(N(C)C)c3)cc(=O)n12 2.82 µM
O=C(Nc1ccc(Cl)cn1)c1ccc2c(c1)OCCO2 0.562 µM
Cc1ccc(C(=O)NNC(=O)c2ccc3c(c2)OCCO3)cc1 3.98 µM
COc1ccc2c(Cl)c(C(=O)NCc3ccco3)sc2c1 3.16 µM
CC(C)COC(=O)c1ccc(NC(=O)C2C3C=CC(C3)C2C(=O)O)cc1 (stereo not drawn) 2.24 µM
CC(C)C(=O)Nc1cccc(C(=O)Nc2ccc3c(c2)OCO3)c1 1.12 µM
O=C(c1cnn2ccccc12)N1CCc2ccccc21 1.78 µM

Potency, inactive:
O=C(C1Cc2ccccc2CN1C(=O)c1ccco1)N1CCN(c2ccccc2)CC1 (stereo not drawn)
CSCC[C@H](NC(=O)OC(C)(C)C)C(=O)N/N=C/c1cc2ccc(C)cc2nc1Cl
Cc1ccc(C)c(OCC(=O)NNC(=O)C2CCC2)c1
CC(C)Oc1ccc(C(=O)NCC(=O)Nc2ccc3c(c2)CCC3)cc1
O=c1ccc2c(-c3ccccc3S(=O)(=O)O)c3ccc(O)c(O)c3oc-2c1O
CC(OC(=O)/C=C/c1ccccc1)C(=O)Nc1ccc(C(N)=O)cc1 (stereo not drawn)
C=CCN(c1ccccc1C(=O)NCC(=O)OCC)S(=O)(=O)c1ccc(C)cc1
O=C(Nc1ccc(NC(=O)c2ccccc2F)cc1)c1ccccc1F
O=C(Nc1ccc(C(F)(F)F)cc1)c1cccc(-n2cnnn2)c1
Cc1ccccc1-c1cc(C(=O)NCC2CC2)n(CC2CC(c3cccnc3)=NO2)n1 (stereo not drawn)
O=C(CCNC(=O)c1ccc(Cl)cc1)NC1CCCc2ccccc21 (stereo not drawn)
Cc1cc(C)nc(Nc2ncn[nH]2)n1
CN(C)S(=O)(=O)c1cc(C(=O)Nc2ccn(C)n2)c(Cl)cc1Cl
CCN(CC)c1ccc(NC(=O)c2ccc(Cl)nc2)cc1
Cc1ccc(NC(=O)CCCNC(=O)c2ccc(Cl)cc2)cc1S(=O)(=O)N1CCCCC1
Oc1c(Br)cccc1/C=N/Nc1c(F)c(F)c(F)c(F)c1F
Cc1ccc(NC(=O)CNCc2ccccn2)cc1S(=O)(=O)N(C)C
COc1ccc2nc(N3CCN(C(=O)c4ccc([N+](=O)[O-])o4)CC3)sc2c1
COc1ccc(C(=O)NCC(=O)N/N=C/c2cccnc2)cc1
O=C(OC1CCCCC1=O)c1cccc(S(=O)(=O)NCc2ccccc2)c1 (stereo not drawn)
O=S(=O)(NCc1ccccc1Br)c1ccccc1Br
Cc1cc(NC(=O)CCC(=O)N(CC(=O)NCC2CCCO2)c2ccccc2)no1 (stereo not drawn)
Cc1cc(CO)nn1-c1ccc([N+](=O)[O-])cc1
COc1ccc(NC(=O)CSc2nnc(C3CC3)n2C)cc1S(=O)(=O)N1CCCCC1
Cc1nn(C)c(Cl)c1CN1CCC(n2nccc2NC(=O)C2CCCC2)CC1
CC(C)CNC(=S)Nc1ccc(F)cc1
CCN(CC(=O)Nc1ccccc1OC)C(=O)CC1CC2CCC1C2 (stereo not drawn)
COc1ccc(-c2nc(SCC(=O)N3CCCC3)n[nH]2)cc1
CCCn1c(N)c(N(CCOC)C(=O)C2CCCC2)c(=O)[nH]c1=O
O=C(Cc1cccs1)Nc1nnc(C2CC2)s1
O=C(NCc1ccccc1CN1CCCC1)C1CCN(S(=O)(=O)c2ccc(Cl)cc2)CC1
CC(Sc1nnc(C2CC2)n1C1CC1)C(=O)Nc1ccc(C(N)=O)cc1 (stereo not drawn)
CC(=O)N1CCOc2ccc(S(=O)(=O)N3CCC(C(=O)Nc4ccccc4F)CC3)cc21
O=C(c1ccccc1)N1CCN(C(=O)N2CCCCC2)CC1
Cc1[nH]n(-c2cccc(Cl)c2)c(=O)c1-c1ccc(Cl)cc1
O=C(O)C1CCCCC1C(=O)Nc1ccc(Cl)cc1 (stereo not drawn)
CCOC(=O)c1ccc(NC(=S)Nc2cc(C)cc(C)n2)cc1
Cc1ccccc1NC(=O)C1CCN(C(=O)NC2CCCCC2)CC1
CC(C)(CNC(=O)CNC(=O)C1CCCCC1)N1CCOCC1
CCOC(=O)CC1(NC(=O)c2cc(COc3cncc(Cl)c3)on2)CCCCC1
Cc1ccc(NC(=O)CN(C)C(=O)c2cccc(S(=O)(=O)N3CCCC3)c2)cc1
CCCc1ccc(-c2csc(NC(=O)Cc3cccs3)n2)cc1
CCOCCCn1c(SCC(=O)Nc2cc(OC)ccc2OC)nc2ccccc2c1=O
O=C(Nc1cc(C(F)(F)F)ccc1Cl)c1cc(C2CC2)on1
N#Cc1c(NC(=O)CCCl)sc2c1CCCCC2
COc1ccc([N+](=O)[O-])cc1-c1nc2ccccc2nc1-c1ccccc1
CCN(CC(=O)Nc1ccc(C)c(S(=O)(=O)N(C)C)c1)Cc1ccccc1
O=C(Nc1ccc2c(c1)OCCO2)C1CCCC1
CCN(CC(=O)Nc1cc(Cl)ccc1C)C(=O)CSCc1ccccc1
Cc1cccc(C(=O)c2cccc(C)c2)c1
CC(C)Cc1nnc(NC(=O)CCc2ccccc2)s1
Cc1ccc(C(=O)Nc2ncccc2C)cc1S(=O)(=O)N1CCOCC1
CCOC(=O)CSc1nnc(-c2ccc([N+](=O)[O-])cc2)o1
Cc1ccc(F)cc1NC(=O)CSCc1c(C)noc1C
O=C(CN1CCc2cc3c(cc2C1)OCCCO3)Nc1ccccc1
COc1ccc(CNC(=O)COC(=O)c2ccc(C)c(S(=O)(=O)N3CCOCC3)c2)cc1OC
CC(=O)c1sc(NC(=O)C2=NN(c3ccccc3)C(=O)CC2)nc1C
COc1ccc(OCCCC(=O)NCCc2ccccc2)cc1
Cc1ccc(S(=O)(=O)N2CCN(c3ncnc4ccccc34)CC2)cc1
CC(NC(=O)CSc1nc2c(cc1C#N)CN(C)CC2)c1ccccc1 (stereo not drawn)
COc1ccc(Cl)cc1NC(=O)COc1ccc2c(c1)OCO2
COC(=O)c1ccc(C)c(NC(=O)C2CC(=O)N(C3CCCC(C)C3C)C2)c1 (stereo not drawn)
CC(=O)NCc1ccc(-c2csc(NC(=O)CCCc3nc4ccccc4c(=O)[nH]3)n2)cc1
O=S(=O)(c1ccc(Cl)cc1)c1nc(-c2ccccc2F)oc1NCCN1CCOCC1
COc1ccc(-c2cc(C(=O)NCCCN3CCOCC3)no2)cc1
CC(OC(=O)CN1C(=O)c2ccccc2C1=O)C(=O)c1ccccc1 (stereo not drawn)
O=C(COC(=O)c1ccc2c(c1)OCCO2)NCc1ccccc1
CSc1ncccc1C(=O)Nc1ccc2c(c1)OCO2
Cc1ccnc(NC(=O)CCCOc2ccccc2)c1
CCOC(=O)c1c(C)[nH]c(C(=O)NCCN2CCOCC2)c1C
CS(=O)(=O)c1ccc2nc(NC(=O)c3ccc(Cl)nc3)sc2c1
Cc1nonc1C1CCCN1C(=O)c1cc(COc2cccc(C(F)(F)F)c2)on1 (stereo not drawn)
Cc1cccc(NC(=O)NC(=S)NC(=O)c2ccccc2)c1
CCn1c(SCC(=O)Nc2nccs2)nnc1-c1ccncc1
Cc1ccc(C(=O)NCC(c2cccs2)N(C)C)cc1S(=O)(=O)N1CCOCC1 (stereo not drawn)
CC(=O)c1c(C)[nH]c(C(=O)Nc2cc(S(=O)(=O)N(C)C)ccc2C)c1C
O=C(CSc1nc2ccc([N+](=O)[O-])cc2[nH]1)c1ccc(Cl)cc1
O=c1oc2ccccc2cc1-c1csc(Nc2ccc(O)cc2)n1
COc1ccc(C(=O)NCc2nnc(SCCOc3ccccc3)n2C)cc1
Cc1nn(Cc2ccc(Cl)cc2)c(Cl)c1/C=N/NC(=O)c1cccnc1
O=C(Nc1ccc(Br)cn1)c1ccc([N+](=O)[O-])o1
CCSc1ccccc1C(=O)Nc1ccc2c(c1)OCO2
Cn1ccc(NC(=O)Nc2ccc(Cl)cc2)n1
Cc1nc(C)c(C(=O)Nc2ccc(C)c(F)c2)o1
COc1ccc(-c2cc(C(=O)NCCCn3ccnc3)no2)cc1

activation, negative = inhibition, inactive:
COc1ccc2c3c(c(=O)oc2c1)C1O[C@](CCCCN2C(=O)c4ccccc4C2=O)(Cc2c1ccc1ccccc21)O3 -1.17% [at 1.84 µM]
